Common to all, as to details: concentration: 1 μM,replicates: in singlicate; n = 1
Experiment [1] has as its system RPS6KA4(Kin.Dom.1-N-terminal).
Experiment [2] concerns RPS6KA4(Kin.Dom.2-C-terminal).
Experiment [3] concerns RPS6KA5(Kin.Dom.1-N-terminal).
The subject of experiment [4] is RPS6KA5(Kin.Dom.2-C-terminal).
The subject of experiment [5] is T1, RSK1(Kin.Dom.1-N-terminal).
T1 construct: gene RPS6KA1

The subject of experiment [6] is T2, RSK1(Kin.Dom.2-C-terminal).
T2 construct: gene RPS6KA1

For experiment [7], the system named is T3, RSK2(Kin.Dom.1-N-terminal).
T3 construct: gene RPS6KA3

Experiment [8] has as its system T4, RSK2(Kin.Dom.2-C-terminal).
T4 construct: gene RPS6KA3

Experiment [9] concerns T5, RSK3(Kin.Dom.1-N-terminal).
T5 construct: gene RPS6KA2

For experiment [10], the system named is T6, RSK3(Kin.Dom.2-C-terminal).
T6 construct: gene RPS6KA2
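Further: KINOMEscan kinase panel screen.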

For `CCN1CCN(CCCC(=O)Nc2n[nH]c3nc(-c4ccc(O)cc4)c(Br)cc23)CC1` [SB-731579], the “%Inh” value in experiment [1] came out at 5%; in experiment [2], 98.5%; in [3] it was 4%; in experiment [4] it was 0%; in [5], 0%; in experiment [6], 0%. Further, the “%Inh” value was determined as 13% in experiment [7], 0% in [8], 0% in experiment [9] and 30% in [10].

With `Cc1nnc(-c2ccc3occ(-c4ccc(S(C)=O)cc4)c3n2)o1` (stereo not shown), the “%Inh” value in experiment [1] came to 0%; in [2] it was 0%; in experiment [3] it was 9%; in experiment [4] it was 0%; in experiment [5], 0%; in experiment [6], 14%. Further, the “%Inh” value is 0% in [7], 0% in experiment [8], 0% in [9] and 3% in experiment [10].

With `Cl.Cl.NC[C@H](CC1CCCCC1)NC(=O)c1ccc(-c2ccnc3[nH]ccc23)s1` [GSK1581428], the “%Inh” value in [1] is 82%; in experiment [2], 79%; in experiment [3] it was 84%; in experiment [4], 67%; in experiment [5], 23%; in [6], 12%. Moreover, the “%Inh” value in [7] came out at 83%; in experiment [8], 0%; in experiment [9] it was 57%; in [10], 21%.

Take `Cc1cccc(-c2nc(Nc3ccncc3)c3sccc3n2)n1` [GW869641]: the “%Inh” value in [1] came out at 30%; in [2], 7%; in experiment [3] it was 19%; in experiment [4], 0%; in [5] it was 2%; in experiment [6], 8%. Moreover, the “%Inh” value in experiment [7] is 41%; in [8], 50%; in experiment [9], 7%; in experiment [10], 21%.

Take `CS(=O)(=O)Nc1ccc(-c2ccnc3[nH]ccc23)cc1` [GSK993273]: the “%Inh” value worked out at 0% in experiment [1]; 94.1% in experiment [2]; 0% in experiment [3]; 86% in [4]; 17% in experiment [5]; 55% in experiment [6]. In addition, the “%Inh” value in experiment [7] is given as 35%; in [8] it was 29%; in [9] it was 19%; in experiment [10], 54%.

`CSc1nccc(-c2c(-c3ccc(F)cc3)ncn2CCCN2CCOCC2)n1.Cl` [SB-217146]: the “%Inh” value in [1] amounted to 27%; in experiment [2] it was 0%; in experiment [3] it was 0%; in experiment [4] it was 4%; in experiment [5], 3%; in experiment [6], 17%. In addition, the “%Inh” value was 46% in experiment [7], 0% in experiment [8], 0% in experiment [9] and 18% in experiment [10].

In the case of `O=C(Nc1ccccc1)c1cccc(Oc2ccc3nccn3n2)c1`, the “%Inh” value came out at 0% in experiment [1]; 10% in experiment [2]; 0% in [3]; 16% in [4]; 0% in experiment [5]; 100% in experiment [6]. The “%Inh” value in experiment [7] was determined as 9%; in experiment [8], 46%; in [9], 24%; in experiment [10] it was 0%.

In the case of `Nc1nccc(-c2ccc3c(N)n[nH]c3c2)n1` [GSK1034945], the “%Inh” value was 0% in [1]; 81% in [2]; 7% in experiment [3]; 62% in [4]; 4% in experiment [5]; 32% in [6]. The “%Inh” value in [7] stood at 29%; in experiment [8] it was 22%; in experiment [9], 31%; in experiment [10] it was 1%.

For `Cc1ccc2c(-c3ccnc(Nc4ccc(C(F)(F)F)cc4)n3)cnn2n1` [GW819776], the “%Inh” value amounted to 28% in experiment [1]; 0% in [2]; 0% in experiment [3]; 0% in experiment [4]; 19% in experiment [5]; 8% in experiment [6]. The “%Inh” value in experiment [7] is recorded as 53%; in [8], 0%; in experiment [9], 0%; in [10], 7%.

Take `O=C(Nc1n[nH]c2cc(-c3ccco3)ccc12)C1CC1` [SB-737447]: the “%Inh” value was determined as 0% in experiment [1]; 18% in experiment [2]; 0% in experiment [3]; 23% in experiment [4]; 16% in experiment [5]; 0% in experiment [6]. Moreover, the “%Inh” value in [7] is recorded as 22%; in experiment [8], 0%; in [9] it was 18%; in experiment [10] it was 0%.

As for `COC(=O)c1cccc(NC(=O)NC2CCN(c3ccnc(NCc4ccc(F)cc4)n3)CC2)c1` [GSK1379860], the “%Inh” value was 7% in [1]; 0% in experiment [2]; 7% in experiment [3]; 0% in experiment [4]; 18% in experiment [5]; 0% in experiment [6]. For the same compound, the “%Inh” value in experiment [7] came to 0%; in experiment [8], 9%; in experiment [9], 3%; in experiment [10], 0%.

With `Cl.Nc1n[nH]c2cc(-c3ccccn3)ccc12` [GSK2189892], the “%Inh” value in [1] is 15%; in experiment [2], 0%; in [3] it was 26%; in [4] it was 0%; in experiment [5] it was 29%; in experiment [6], 0%. Also, the “%Inh” value in [7], in experiment [8], in experiment [9] and in experiment [10] was 0% throughout.

In the case of `Cl.c1ccc(Oc2ccc(Nc3ccnc4cc(-c5ccc(CN6CCNCC6)o5)ccc34)cc2)nc1` [GW567142], the “%Inh” value is 0% in [1]; 0% in [2]; 0% in experiment [3]; 14% in [4]; 2% in [5]; 16% in [6]. The “%Inh” value in experiment [7] is listed as 0%; in experiment [8], 0%; in experiment [9] it was 0%; in experiment [10], 9%.

For the compound `CC(=O)Nc1nc2cnc(Nc3cc(NC(=O)c4cccc(CC(C)(C)C#N)c4)ccc3C)nc2s1`, the “%Inh” value amounted to 0% in [1]; 2% in [2]; 13% in experiment [3]; 0% in [4]; 5% in experiment [5]; 0% in [6]. Further, the “%Inh” value in experiment [7] was 0%; in experiment [8] it was 26%; in experiment [9] it was 0%; in experiment [10] it was 0%.

As for `COc1cccc(C2=C(Nc3cccc(Cl)c3)C(=O)NC2=O)c1` [SB-341556], the “%Inh” value in experiment [1] is on record as 11%; in experiment [2] it was 0%; in experiment [3], 5%; in experiment [4] it was 0%; in experiment [5], 28%; in experiment [6], 24%. The “%Inh” value in experiment [7] was 25%; in experiment [8], 11%; in [9], 1%; in [10], 0%.

For the compound `O=C(NCC1CC1)c1ccc(-c2cc(C(=O)NC3CC3)ccc2F)cc1` [GW810445], the “%Inh” value came out at 7% in experiment [1]; 0% in experiment [2]; 0% in [3]; 7% in [4]; 0% in experiment [5]; 3% in experiment [6]. Further, the “%Inh” value in experiment [7], in experiment [8], in experiment [9] and in experiment [10] was 0% each time.
